Data: PubChem BioAssay AID504332 (National Center for Advancing Translational Sciences (NCATS), 2011)
Where “and” joins values, the source holds several entries; their conditions need not be identical. Equal values may be shown once. About 31,000 (8.9%) of roughly 350,000 compounds were called active. About 15% were inconclusive and are not listed. Calls follow the shape of the dose curve; as a rule, active = well fitted inhibition curve with a large enough effect; inconclusive = small, poorly fitted or top-dose-only effect; inactive = no such curve, though single readings can be large or run the other way. What follows is part of a selection rich in actives, with near analogues and random picks from the rest. Some structures have more than one record in an assay (separate samples or runs), and their calls can disagree.

molecular target: Histone-lysine N-methyltransferase EHMT2 (Homo sapiens) (UniProt Q96KQ7); assay: qHTS Assay for Inhibitors of Histone Lysine Methyltransferase G9a; conditions: G9a H3K9 monomethylation, AlphaScreen, 2 h; series mostly up to 59 µM; activity, negative = inhibition: at the top concentration; also: nearly all actives have a fitted effect of over 75% in size
Sequence (Q96KQ7 913-1193 limits assumed): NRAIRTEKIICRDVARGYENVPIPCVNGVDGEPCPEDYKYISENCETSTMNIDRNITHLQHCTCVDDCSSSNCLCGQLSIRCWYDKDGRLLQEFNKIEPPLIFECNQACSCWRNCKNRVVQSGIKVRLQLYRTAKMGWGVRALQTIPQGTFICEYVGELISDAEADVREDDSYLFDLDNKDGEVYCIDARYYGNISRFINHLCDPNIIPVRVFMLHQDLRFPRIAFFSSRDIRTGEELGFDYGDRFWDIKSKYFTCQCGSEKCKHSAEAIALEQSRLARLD
Summary of the method: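 Methyltransferase reactions run at room temperature for 2 h (20 nM enzyme, 500 nM biotin-H3K9 peptide, 20 uM SAM) after a 15 min compound preincubation; product detected by AlphaScreen beads and anti-H3K9me1 antibody.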
% is scaled to controls: 0 for no effect and ±100 for the full control effect; potency is read from the fitted curve at half-maximal effect.

Row | Structure (SMILES) | activity, negative = inhibition | Potency
1 | COc1ccc(S(=O)(=O)N(C)CC(=O)N2CCCC2)cc1Cl | -5.71% [at 102 µM] (inactive) | 
2 | COc1cccc(C2CC(c3cccs3)=NN2C(=O)CSC2=NCCS2)c1OC (stereo unspecified) | -1.42% [at 102 µM] (inactive) | 
3 | Cc1ccc(Cn2ccc(NC(=O)c3cc(C(C)C)on3)n2)cc1 | -37.2% [at 102 µM] (inactive) | 
4 | C[N+]1(CC(O)COc2ccccc2)CCN(C(=O)c2ccc([N+](=O)[O-])cc2)CC1 (stereo unspecified) |  | 6.31 µM (active)
5 | Cc1ccc(-c2c3c(=O)n(C)c(=O)n(C)c3cn2-c2ccccc2O)cc1 |  | 31.6 µM (active)
6 | COc1ccccc1NS(=O)(=O)c1ccc(C)c(C(=O)NCC(c2ccco2)N(C)C)c1 (stereo unspecified) | 22.9% [at 0.501 µM] (inactive) | 
7 | COc1ccc(-c2csc(-c3c(N)c(C(=O)c4ccc(OC)c(OC)c4)n4ccccc34)n2)cc1 | 1.87% (inactive) | 
8 | Cc1cccc(-n2cnc(C(=O)Nc3cccnc3)c2)n1 | -4.43% [at 102 µM] (inactive) | 
9 | Cc1nc2nc(SCC(=O)NC3CCC(C)CC3)nn2c(C)c1Cc1ccccc1Cl (stereo unspecified) | -39.2% (inactive) | 
10 | COc1ccc(-c2nc3scc(CCNS(=O)(=O)c4cc(F)ccc4OC)n3n2)cc1OC | 7.7% (inactive) | 
11 | Cc1ccccc1NC(=O)Cn1c(=O)n(CC2CCC(C(=O)NCCc3ccccc3)CC2)c(=O)c2ccccc21 (stereo unspecified) | 6.89% (inactive) | 
12 | CCCCN(C1CCS(=O)(=O)C1)S(=O)(=O)c1ccc(C(C)C)cc1 (stereo unspecified) | -28.2% [at 102 µM] (inactive) | 
13 | COc1cccc(/C=N/Nc2ccc(Cl)nn2)c1 | -1.09% [at 102 µM] (inactive) | 
14 | Cc1ccc(F)cc1NC(=O)CSCc1c(C)noc1C | 28% [at 12.7 µM] (inactive) | 
15 | CC(=O)c1c(C)[nH]c(C(=O)COC(=O)CCOc2ccc(C)cc2)c1C | -29.8% [at 102 µM] (inactive) | 
16 | CCN1CCN(c2ccc([N+](=O)[O-])cc2C(=O)c2ccc(Cl)cc2)CC1 | 36.3% [at 0.501 µM] (inactive) | 
17 | NC(=O)NC(CC(=O)NNC(=O)c1ccccn1)c1ccc(Cl)cc1 (stereo unspecified) | 54.7% [at 12.7 µM] (inactive) | 
18 | Cc1ccccc1OCC(=O)Nc1c(C(=O)Nc2ccccc2F)oc2ccccc12 | 40.1% (inactive) | 
19 | COc1ccc(C(=O)N2CCC(c3nc4ccccc4o3)CC2)cc1 | -3.19% (inactive) | 
20 | O=C(NCCN1CCOCC1)c1ccc(/C=C2\Sc3ccccc3N(Cc3ccc(F)cc3)C2=O)cc1 |  | 28.2 µM (active)
21 | COc1cccc(C(=O)NC(=O)Nc2ccc(-c3cc(C(F)(F)F)nn3-c3ccccc3)cc2)c1 | 11.4% (inactive) | 
22 | CC(C)(C)c1ccc(S(=O)(=O)N2CCN(C(=O)c3cc(-c4ccc(Br)cc4)n[nH]3)CC2)cc1 | 25.6% (inactive) | 
23 | COc1ccc(OC)c(-c2csc(-c3c(N)c(C(=O)c4ccccc4)n4ccccc34)n2)c1 | 6% (inactive) | 
24 | Cn1c(SCC(=O)c2cccs2)nnc1-c1ccco1 |  | 50.1 µM (active)

Row | Structure (SMILES) | activity, negative = inhibition | Potency
25 | COc1ccc(-n2c(SCC(=O)NCc3cccs3)nnc2-c2ccoc2C)cc1 | -7.6% [at 12.7 µM] (inactive) | 
26 | CCCN1CCc2nc(N3CCN(C)CC3)ncc2C1 | 52.1% (inactive) | 
27 | Oc1ccccc1-c1cc(-c2ccc(Cl)cc2)n[nH]1 | -5.84% [at 102 µM] (inactive) | 
28 | CNc1ccc(-c2nc(-c3ccccc3C)no2)cc1[N+](=O)[O-] | -37.9% (inactive) | 
29 | CC1(C)Cc2c(sc3nc(SCC(=O)NCc4ccccc4)n(-c4ccccc4)c(=O)c23)CS1 | 13.5% [at 102 µM] (inactive) | 
30 | CCN(CC(=O)Nc1cc(Cl)ccc1C)C(=O)CSCc1ccc(C)cc1 | -2.36% [at 2.33 µM] (inactive) | 
31 | CC(=O)c1cccc(NC(=O)C2COc3ccccc3O2)c1 (stereo unspecified) | 19.1% [at 102 µM] (inactive) | 
32 | Cc1ccccc1N1C(=O)C2ON(c3ccccc3)C(c3ccncc3)C2C1=O (stereo unspecified) |  | 44.7 µM (active)
33 | Cc1cccc(N2CCN(C(=O)Cn3ncc4c5ccccc5n(C)c4c3=O)CC2C)c1 (stereo unspecified) | 4.42% (inactive) | 
34 | Cc1cc(C)c(NC(=O)c2cc3sc(Cl)cc3n2C)c(C)c1 | 5.54% (inactive) | 
35 | O=[N+]([O-])c1cc(C(F)(F)F)ccc1NCCc1ccncc1 | 21.9% [at 102 µM] (inactive) | 
36 | CC1(C)CC(=O)C=C(c2cccc3c2Oc2ccccc2S3)C1 | -4.23% [at 0.501 µM] (inactive) | 
37 | O=C(c1ccc2c(c1)N(Cc1ccccc1)C(=O)c1ccccc1S2(=O)=O)N1CCCC1 | -26.6% (inactive) | 
38 | CCOc1ccc2nc(N(CCCN(C)C)C(=O)c3ccc(C(=O)c4ccccc4)cc3)sc2c1 |  | 44.7 µM (active)
39 | O=C(NCc1ccccc1)C(c1ccco1)N(C(=O)c1csnn1)c1ccccc1F (stereo unspecified) | 1.04% [at 102 µM] (inactive) | 
40 | COc1ccc(OC)c2sc(N3CCN(C(=O)C4COc5ccccc5O4)CC3)nc12 (stereo unspecified) | -41.3% (inactive) | 
41 | Cc1cc(NC(=O)c2ccc(-c3ccc(Cl)cc3)o2)cc(-c2nc3ncccc3o2)c1O | 3.7% (inactive) | 
42 | COc1cc(C(=S)N2CCOCC2)cc(OC)c1OC(=O)c1cc([N+](=O)[O-])cc([N+](=O)[O-])c1 |  | 31.6 µM (active)
43 | CN(C)c1ccc(/C=N\S(=O)(=O)c2ccccc2)cc1 | -28.2% (inactive) | 
44 | Oc1cc(O)c2c(c1)OC(c1ccc(O)c(O)c1)C(O)C2 (stereo unspecified) |  | 2.51 µM (active)
45 | CC(C)c1ccccc1OCC(O)CN(CC(O)COc1cccc2ccccc12)C(C)C (stereo unspecified) | -40% [at 102 µM] (inactive) | 
46 | COc1ccc(-n2c(C)nc3c(cnn3-c3ccc(F)cc3)c2=O)cc1 | 0.269% (inactive) | 
47 | Cc1nc(CN(C)C(=O)CC2C(=O)NCCN2Cc2ccc(F)cc2)cs1 (stereo unspecified) |  | 44.7 µM (active)
48 | CCn1nc(C(=O)Nc2ccc(N3CCOCC3)cc2)c2ccccc2c1=O | 17.9% [at 12.7 µM] (inactive) | 

Row | Structure (SMILES) | activity, negative = inhibition | Potency
49 | CCc1ccc(NC(=O)CCS(=O)(=O)c2cc3c(cc2Cl)NC(=O)CO3)cc1 | -7.38% (inactive) | 
50 | COc1cc2nc(NCC(C)c3ccccc3)n3nc(-c4ccccc4)nc3c2cc1OC (stereo unspecified) | -20.5% (inactive) | 
51 | CC(C)CCN1NC2(CCC(C)CC2)NC1=S (stereo unspecified) |  | 11.2 µM (active)
52 | CCc1ccccc1NC(=O)c1sc2nc3c(cc2c1N)CN(Cc1ccccc1)CC3 | -9.21% (inactive) | 
53 | Cc1csc(NC(=O)CSc2ccc(-c3ccc(F)cc3)nn2)n1 | -4.33% [at 102 µM] (inactive) | 
54 | COc1cc(NS(=O)(=O)c2cccs2)cc(OC)c1 | 14.3% (inactive) | 
55 | COc1cc(OC)cc(-c2nc3nc(C)c(CCC(=O)Nc4ccc(C)cc4)c(C)n3n2)c1 | 6.77% (inactive) | 
56 | COc1ccccc1-n1nnnc1SCC(=O)NC(=O)Cc1ccccc1 | 17.7% [at 2.33 µM] (inactive) | 
57 | CCOc1ccc(C2CC(=O)c3c([nH]c(C(=O)OCc4ccccc4)c3C)C2)cc1 (stereo unspecified) | 0.425% (inactive) | 
58 | OC(COc1ccc2ccccc2c1)CN1CCOCC1 (stereo unspecified) | -4.94% (inactive) | 
59 | CCN1C(=O)[C@@H]2[C@@H](c3ccc(-c4ccc(OC)cc4)c(OC)c3)N3CCC[C@@]3(C(=O)OC)[C@@H]2C1=O | -8.12% [at 2.33 µM] (inactive) | 
60 | N#C/C(=C\c1ccccc1C(F)(F)F)C(=O)Nc1ccccc1F | 7.49% (inactive) | 
61 | Cc1cccc(C(=O)Nc2ccccc2-c2nnn(CC(=O)Nc3ccc4c(c3)OCCO4)n2)c1 | 48.1% [at 12.7 µM] (inactive) | 
62 | CCNC(=O)c1cnn(-c2ccccc2)c1-c1ccccc1 | -1.29% [at 102 µM] (inactive) | 
63 | CCOC(=O)C1CCN(c2nc3c(S(=O)(=O)c4ccc(CC)cc4)nnn3c3ccc(Cl)cc23)CC1 | 28.2% (inactive) | 
64 | CCc1ccc2oc(-c3ccc(C)c(NC(=O)/C=C/c4ccco4)c3)nc2c1 | -28.5% (inactive) | 
65 | CN(CC(=O)Nc1cccc(F)c1)CC(=O)Nc1cccc([N+](=O)[O-])c1 | -15.7% (inactive) | 
66 | CC1(C)N=C(SCc2ccccc2Cl)c2ccccc2N1 | 58.5% (inactive) | 
67 | COc1cc(C(=O)N/C(=C\c2cn(C)c3ccccc23)C(=O)N2CCOCC2)cc(OC)c1OC | -9.22% [at 102 µM] (inactive) | 
68 | COc1ccc(C(=O)N(CCN2CCOCC2)CC(=O)NC2CCCC2)cc1OC |  | 50.1 µM (active)
69 | CSc1ncc(Cl)c(C(=O)Nc2ccc(S(=O)(=O)N3CCCC(C)C3)cc2)n1 (stereo unspecified) | -29.4% (inactive) | 
70 | Cc1cccc(C)c1N1CCN(S(=O)(=O)N2CCOCC2)CC1 |  | 39.8 µM (active)
71 | COc1cc(CNCCN(C)C)ccc1OCc1c(F)cccc1Cl | -50.1% [at 102 µM] (inactive) | 
72 | O=C(COC(=O)c1ccc2ncsc2c1)Nc1ccc(Cl)cc1 | -43.9% [at 12.7 µM] (inactive) | 

Row | Structure (SMILES) | activity, negative = inhibition | Potency
73 | O=C(CSc1ncccn1)NCCc1ccccc1 | 21.5% (inactive) | 
74 | CC1(C)O[C@@H]2[C@H](O1)[C@@H](COS(=O)(=O)O)O[C@H]2n1ccc(=O)[nH]c1=O | 2.02% [at 2.33 µM] (inactive) | 
75 | COc1cccc(CNC(=O)CN2C(=O)CCc3cc(S(=O)(=O)N4CCOCC4)ccc32)c1 | 23.9% (inactive) | 
76 | COc1ccc(C2CC(=O)Oc3ccc(C(C)(C)C)cc32)cc1 (stereo unspecified) |  | inactive and 44.7 µM (active)
77 | CN(C)CCN(Cc1ccccc1)S(=O)(=O)c1csc(C(N)=O)c1 | -0.651% (inactive) | 
78 | CN(C)/N=C/c1cn(-c2ccccc2)nc1-c1cccnc1 |  | 56.2 µM (active)
79 | CCN(C(=O)CSc1nc(N)cc(=O)[nH]1)C1CCS(=O)(=O)C1 (stereo unspecified) | 6.8% [at 12.7 µM] (inactive) | 
80 | CCOc1ncccc1C(=O)OCC(=O)N1c2ccccc2CC1C (stereo unspecified) | 19% (inactive) | 
81 | O=c1c2ccccc2cnn1Cc1n[nH]c(=S)n1-c1ccccc1F |  | 31.6 µM (active)
82 | O=S(=O)(NC(=S)Nc1ccccc1)c1ccc(F)cc1 |  | 1.58 µM (active)
83 | COC(=O)c1ccc2c(c1)N(CC(=O)Nc1ccc(C)c(C)c1)C(=O)c1ccccc1S2 | -3.69% (inactive) | 
84 | COc1ccc(C(=O)N(Cc2ccc(N(C)C)cc2)C2CCS(=O)(=O)C2)cc1 (stereo unspecified) | -2.24% [at 102 µM] (inactive) | 
85 | Cc1noc(C)c1COc1ccc(C(=O)NCCOc2ccccc2)cc1 | 19.8% [at 12.7 µM] (inactive) | 
86 | COc1ccc(-c2c(-c3ccc(OC)cc3O)nc(C)nc2C(F)(F)F)cc1 | 0.626% [at 102 µM] (inactive) | 
87 | Brc1ccc2c(c1)NC(c1cccnc1)=NC(c1ccccc1)=N2 | 1.49% (inactive) | 
88 | CCC(=O)N1CCc2cc(S(=O)(=O)NC(C(=O)NCCc3ccc(C)cc3)C(C)C)ccc21 (stereo unspecified) | 0.749% (inactive) | 
89 | CCCc1cc(C(=O)Nc2ccc(Cl)cn2)cs1 | 164% [at 102 µM] (inactive) | 
90 | Cc1ccccc1-n1nc(C)c2c1N=C1C(Cl)=CC(Cl)=CN1C2c1ccc(C(=O)O)cc1 (stereo unspecified) |  | 25.1 µM (active)
91 | COC(=O)c1cc2occc2n1Cc1nc(-c2ccc(C)cc2)oc1C | -36.5% (inactive) | 
92 | COCCN(Cc1ccco1)C(=O)Cn1ncc2c([nH]c3ccccc32)c1=O | -4.69% (inactive) | 
93 | COc1ccc2c(c1)[C@H]1[C@H](CO2)[C@H](c2ccccc2)[C@]2(C)C(=O)Nc3cc(F)c(F)cc3C(=O)N12 | 5.78% [at 2.33 µM] (inactive) | 
94 | O=C(Nc1ccc(F)c([N+](=O)[O-])c1)C1CC(=O)N(Cc2ccccc2)C1 (stereo unspecified) | -40.7% [at 102 µM] (inactive) | 
95 | COc1ccccc1N1CCN(c2ncnc3onc(-c4cccc(Cl)c4)c23)CC1 | 5.72% (inactive) | 
96 | CCOC(=O)c1[nH]c(C)c(CCC(=O)N2CCN(c3ccccc3)CC2)c1C | -27.2% (inactive) | 
